Outcome data for 71 compounds are collected here from PubChem BioAssay AID493240 (Broad Institute, 2011).

Screen size: about 1,300 compounds; about 270 (21%) were called active. How the calls were made is not given here. A selection follows. Results with a measured potency or affinity are listed apart.

The assay is described as follows: SK-MEL-5 parental cell viability loss, dose response, orthogonal assay for MITF inhibitor project, CellTiter-Glo, cherry-picked, set 3 (AID 493240). Particulars: SK-MEL-5 viability, ATP luminescence (CellTiter-Glo), 24 h; series mostly up to 35 µM.
Regarding `COc1ccccc1N1C(=O)N(C(C)=O)C2C1Nc1ccccc1N2C` (stereo unspecified), the result was inactive.
The value for `Cc1cccc(OCc2nc3ccccc3n2C)c1` was “inactive”; that for `Cc1nc(NC(=O)C2CC2)sc1C(=O)Nc1ccccc1Cl` was “inactive”.
The value for `CCOc1ccc(N=C(C)C2=C(O)c3ccccc3C2=O)cc1` was “inactive”.
In the case of `O=C(CC(=O)c1ccccc1)Nc1ccccc1` it was “inactive”; in that of `CCCCOC(=O)Nc1ccc2c(C)cc(=O)oc2c1`, “inactive”.
Consider `COc1cc(CN2CCC(Cc3ccccc3)CC2)cc(OC)c1OC`, for which the result was inactive.
For the compound `COc1ccc(S(=O)NC2CCCCC2)c(OC)c1C` (stereo unspecified), the outcome was inactive.
Consider `CCOC(=O)C1(Cc2cccc(OC)c2)CCCN(C(=O)CSC)C1` (stereo unspecified), for which the outcome was inactive.
Regarding `CC(C)(C)c1ccc(C(=O)N2CCCCCC2=O)cc1`, the result was inactive.
Regarding `C=CC[n+]1c(-c2ccc(C)cc2)csc1Nc1ccc(NC(C)=O)cc1`, the outcome was inactive.
The value for `O=C1c2ccccc2C(=O)N1CCOc1ccccc1` was “inactive”; that for `CC(C)(C)c1ccc(OCCCNCc2ccccc2)cc1` was “inactive”; that for `CCOC(=O)c1cc(-c2ccc(OC)cc2)n[nH]1` was “inactive”.
The value for `COc1ccc(C(=O)Nc2ccc(C)cn2)c(OC)c1` was “inactive”.
Turning to `O=C(N/N=C/c1ccccn1)c1cc([N+](=O)[O-])cc([N+](=O)[O-])c1`, the outcome was inactive.
In the case of `COc1ccc(C(C(=O)NC2CCCCC2)N(C(=O)CCl)c2ccc(OC)cc2)cc1` (stereo unspecified) it was “inactive”.
The value for `COc1ccc(N(C(=O)CCl)C(C(=O)NC2CCCCC2)c2cccnc2)cc1` (stereo unspecified) was “inactive”.
The value for `CCn1c(C)cc(C(=O)CN2C(=O)c3ccccc3S2(=O)=O)c1C` was “inactive”; that for `O=C1c2ccccc2S(=O)(=O)N1Cc1nc2ccccc2s1` was “inactive”; that for `CCCC(=O)NC(c1ccc(OC)c(OC)c1)c1cc(Cl)c2cccnc2c1O` (stereo unspecified) was “inactive”.
Regarding `O=C(Nc1nc(-c2ccccn2)cs1)c1ccc(F)c(S(=O)(=O)N2CCOCC2)c1`, the outcome was inactive.
The value for `Cn1cc([N+](=O)[O-])c(C(=O)Nc2nc(-c3ccc(Cl)cc3)cs2)n1` was “inactive”.
In the case of `CC1CCCCC1NC(=O)/C(C#N)=C/C=C/c1ccccc1[N+](=O)[O-]` (stereo unspecified) it was “inactive”; in that of `OCC1OC(n2cnc3c(NCc4ccco4)ncnc32)C(O)C1O` (stereo unspecified), “inactive”.
In the case of `COc1cccc(/C=N/NC(=O)CN2CC(c3ccccc3)CC2=O)c1OC` (stereo unspecified) it was “inactive”; in that of `CCN1CCc2c(sc(NC(=O)c3ccc(S(=O)(=O)N4CCCCCC4)cc3)c2C(=O)NC)C1`, “inactive”.
With `Cc1scc(C(=O)N/N=C/c2ccc([N+](=O)[O-])o2)c1C`, the result was inactive.
The value for `O=[N+]([O-])c1ccc(Sc2cc[n+]([O-])c3ccccc23)c([N+](=O)[O-])c1` was “inactive”; that for `Cc1ccc(SCCSc2ncccn2)cc1` was “inactive”.
The value for `O=C(O)C1CCN(C(=O)OCc2ccccc2)CC1` was “inactive”; that for `COc1cc(C2C(C#N)=C(N)Oc3cc(N(C)C)ccc32)cc2c1OCO2` (stereo unspecified) was “inactive”.
Turning to `O=C(O)c1cc2ccccc2c(N=Nc2cccnc2)c1O`, the result was inactive.
The value for `Cc1cc(C)c2c(N)c3cccc(C)c3nc2n1` was “inactive”.
In the case of `OCCNc1c2ccccc2nc2ccccc12` it was “inactive”; in that of `CC(=O)Nc1ccc(-c2nc3ccccc3o2)cc1`, “inactive”; in that of `Cc1nn2c(N)c(-c3ccccc3)cnc2c1-c1ccccc1`, “inactive”.
In the case of `COc1ccc(-c2nc(-c3ccncc3)no2)cc1OC` it was “inactive”; in that of `C=Cc1ncc(OC)c2c1[nH]c1ccccc12`, “inactive”; in that of `Cc1ccc(NC(=O)CN(C)C(=O)Cn2ncc(Cl)c(Cl)c2=O)cc1`, “inactive”.
As for `O=C(/C=C/NNC(=O)c1ccccc1)c1ccc([N+](=O)[O-])cc1`, the outcome was inactive.
In the case of `COc1ccc(/C=C/c2cc(C(F)(F)F)on2)cc1` it was “inactive”.
The value for `O=[N+]([O-])c1ccc(-n2nnnc2-c2ccccc2)c([N+](=O)[O-])c1` was “inactive”.
The value for `O=C(N/N=C/c1ccc([N+](=O)[O-])o1)c1cc2ccccc2o1` was “inactive”; that for `Cc1ccc(OCC(=O)N/N=C/c2ccc([N+](=O)[O-])o2)cc1` was “inactive”; that for `O=C(CNc1ccc2ccccc2c1)N/N=C/c1ccc([N+](=O)[O-])o1` was “inactive”.
As to `Cc1ccccc1OCC(=O)N/N=C/c1ccc([N+](=O)[O-])o1`, the outcome was inactive.
In the case of `Cc1cc(C(=O)N/N=C/c2ccc([N+](=O)[O-])o2)c(C)o1` it was “inactive”.
The value for `CCN(CC)S(=O)(=O)c1cccc(C(=O)N/N=C/c2ccc([N+](=O)[O-])o2)c1` was “inactive”; that for `O=C(CNc1cccc([N+](=O)[O-])c1)N/N=C/c1ccc([N+](=O)[O-])o1` was “inactive”; that for `Cc1cc(C)cc(OCC(=O)N/N=C/c2ccc([N+](=O)[O-])o2)c1` was “inactive”.
The value for `O=c1c2ccccc2cnn1CCOc1ccccc1` was “inactive”.
Take `CC(C)c1nnc(NC(=O)CCC2CCCCC2)s1`: the result was inactive.
In the case of `c1cc(CSc2nnc(-c3ccc4c(c3)OCO4)o2)ccn1` it was “inactive”; in that of `COCCNC(=O)/C(C#N)=C/c1cccc(/C=C(\C#N)C(=O)NCCOC)c1`, “inactive”.
In the case of `Cc1ccc(C2=NN(C(=O)CCl)C(c3cccs3)C2)o1` (stereo unspecified) it was “inactive”; in that of `Cc1ccc([N+](=O)[O-])cc1N1C(=O)CS/C1=N\NC(=O)c1cccnc1`, “inactive”.
In the case of `CC(=O)COc1ccc2cc(-c3ccccc3)c(=O)oc2c1` it was “inactive”; in that of `O=[N+]([O-])c1ccccc1OCCOc1ccccc1[N+](=O)[O-]`, “inactive”.
On to `CCOC(=O)C1(Cc2ccccc2)CCCN(CCCn2cccn2)C1` (stereo unspecified), for which the outcome was inactive.
In the case of `CN(Cc1ccccc1)C1=CC(=[N+]2CCCCC2)CC(C)(C)C1` it was “inactive”; in that of `O=C(NCCNc1ccccc1[N+](=O)[O-])c1cc(F)c(F)cc1Cl`, “inactive”; in that of `N#CC(C#N)=C1C=CC=CN1/C(=C\c1ccco1)C(=O)c1ccc(Br)cc1`, “inactive”.
In the case of `CC(C)N1C(=O)S/C(=C\c2ccc(-c3ccc(Cl)c(C(=O)O)c3)o2)C1=O` it was “inactive”; in that of `Cc1cn(CCC(=O)Nc2ccccc2N2CCOCC2)c2ccccc12`, “inactive”.
As to `Clc1cccc(-c2nc(-c3ccccn3)no2)c1`, the result was inactive.
In the case of `Fc1ccccc1-c1nc(-c2ccncc2)no1` it was “inactive”; in that of `C/C(=N/NC(=O)C(O)(c1ccccc1)c1ccccc1)c1ccc([N+](=O)[O-])o1`, “inactive”; in that of `O=C(Nc1ccc2nc3n(c(=O)c2c1)CCCC3)c1cc([N+](=O)[O-])ccc1F`, “inactive”.
Regarding `O=C(c1ccc([N+](=O)[O-])s1)N1CCN(c2ccccn2)CC1`, the result was inactive.
Regarding `CCN(CC(=O)Nc1ccc2c(c1)OCCO2)C(=O)c1ccc([N+](=O)[O-])s1`, the result was inactive.
